{
  "source": "PubChem BioAssay AID1259312",
  "about": "(Keith Lab, Institute of Cancer Science, University of …, 2017)",
  "note": "The campaign covered roughly 4,500 compounds. About 200 (4.4%) were called active. This is one part of a sample in which actives are shown more often than they occur.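 Rule for the calls: active = cell survival measured by absorbance rises more than 2.5-fold over infected cells without compound; inactive = the rest.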",
  "data": [
    {"test": "survival after telomere uncapping, modulators, primary screen, cell-based (AID 1259312);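 note: virus expresses mutant telomerase RNA that uncaps telomeres and kills cells; compound added 2 days after infection so exposure lasts 3 days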", "conditions": "HCT116 + Ad-hTR-mut, MTT, 5 d; at 10 µM, active compounds read high", "values": [
      {"molecule": "COc1ccc(S(=O)(=O)N2CCCc3ccccc32)cc1", "fold change": "-1.9 (inactive)"},
      {"molecule": "Nc1cccc(S(=O)(=O)N2CCCC2)c1", "fold change": "-1.08 (inactive)"},
      {"molecule": "COc1ccc(C(O)c2nccn2C)cc1OC", "note": "(stereo unspecified)", "fold change": "-1.55 (inactive)"},
      {"molecule": "Cn1cnnc1-c1ccc(N)cc1", "fold change": "-1.13 (inactive)"},
      {"molecule": "O=C(Nc1ccc(I)cc1)C1CCCN1C(=O)c1cccs1", "note": "(stereo unspecified)", "fold change": "1.51 (inactive)"},
      {"molecule": "O=[N+]([O-])c1ccc(OC2OC(CO)C(O)C(O)C2O)cc1", "note": "(stereo unspecified)", "fold change": "1.11 (inactive)"},
      {"molecule": "C=CCNC(=O)c1nn(C)c(=O)c2ccccc12", "fold change": "-1.08 (inactive)"},
      {"molecule": "CC(C)(C)c1[nH]nc2c1C1(C(=O)Nc3ccccc31)C(C#N)=C(N)O2", "note": "(stereo unspecified)", "fold change": "4.19 (active)"},
      {"molecule": "COc1ccc(S(=O)(=O)N2CCN(C)CC2)cc1", "fold change": "-1.28 (inactive)"},
      {"molecule": "NCC12CC3CC(CC(C3)C1)C2", "fold change": "-1.38 (inactive)"},
      {"molecule": "O=C1c2ccc(Br)cc2C(=O)N1CNc1ccc(Br)cc1", "fold change": "2.94 (active)"},
      {"molecule": "CCCCCCCCCCCCCCCC(=O)O", "fold change": "1.25 (inactive)"},
      {"molecule": "Cc1cc(NC(=O)c2n[nH]c(=O)c3ccccc23)no1", "fold change": "-1.69 (inactive)"},
      {"molecule": "O=[N+]([O-])c1cc(Cl)ccc1N1CCN(c2ccc(Cl)cc2[N+](=O)[O-])CC1", "fold change": "2.59 (active)"},
      {"molecule": "Cc1nc2sc3c(c2c(=O)n1N)CCC3", "fold change": "-1.06 (inactive)"},
      {"molecule": "Cn1nnnc1SCC(=O)Nc1ccc(F)c(Cl)c1", "fold change": "-2.05 (inactive)"},
      {"molecule": "c1csc(CNc2ccc(NCc3cccs3)cc2)c1", "fold change": "1.24 (inactive)"},
      {"molecule": "CC(N)c1nc(-c2cccnc2)no1", "note": "(stereo unspecified)", "fold change": "-2.47 (inactive)"},
      {"molecule": "NCCNC(=O)c1nonc1N", "fold change": "1.63 (inactive)"},
      {"molecule": "CN=C1/C(=N/O)C=CC2CCCCC12", "note": "(stereo unspecified)", "fold change": "inactive"},
      {"molecule": "CCCOC(=O)C1=C(C)NC2=C(C(=O)CC(C)(C)C2)C1c1ccc(C)o1", "note": "(stereo unspecified)", "fold change": "-1.43 (inactive)"},
      {"molecule": "N#CC1=C(N)C(C#N)=c2s/c(=C/c3ccc(F)cc3)c(=O)n2C1c1ccc(F)cc1", "note": "(stereo unspecified)", "fold change": "2.25 (inactive)"},
      {"molecule": "O=C(Cc1cccs1)NC1CCCC1", "fold change": "-3.03 (inactive)"},
      {"molecule": "O=c1[nH]nc(CSCc2ccc3nsnc3c2)[nH]1", "fold change": "active"},
      {"molecule": "Nc1nnc(SCc2ccc(Cl)cc2Cl)s1", "fold change": "1.92 (inactive)"},
      {"molecule": "CN(C)CCCN1C(=O)C(O)=C(C(=O)c2ccco2)C1c1cccs1", "note": "(stereo unspecified)", "fold change": "1.06 (inactive)"},
      {"molecule": "CN(C)c1nc(N)nc(CN(C)S(=O)(=O)c2ccccc2)n1", "fold change": "-1.09 (inactive)"},
      {"molecule": "CC1(C)CC(NS(=O)(=O)c2ccccc2)CC(C)(C)N1", "fold change": "-1.13 (inactive)"},
      {"molecule": "COc1cc(N=Cc2cc(Cl)cc(Cl)c2O)c(OC)cc1Cl", "fold change": "inactive"},
      {"molecule": "Cn1c(COc2ccc(C3CCCCC3)cc2)n[nH]c1=S", "fold change": "2.92 (active)"},
      {"molecule": "O=c1[nH]c(SCc2nc3ccc([N+](=O)[O-])cc3[nH]2)nc2ccccc12", "fold change": "inactive"}
    ]}
  ]
}
